Hits are enriched below; roughly 4% of the tested compounds scored in any of these assays.
HEK293 cAMP ctrl – parental HEK293 cAMP activation (counter-screen) | parental HEK293 CNG cAMP sensor, membrane potential fluorescence | Potency, µM (doses to about 57.1 µM), for inactives: top-dose activation, actives largely listed as activators | 73,000 tested, 2.5% active; active means well fitted activation curve with a large enough effect; inconclusive means small, poorly fitted or top-dose-only effect; inactive means no such curve, though single readings can be large or run the other way; further: % of control where 0% means no effect; nearly all actives have a fitted effect of over 55% in size
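Parental HEK 293 cells stably expressing a modified CNG channel (no TSHR) report cAMP rise as membrane depolarization. Membrane potential dye with 100 uM RO 20-1724 was loaded for 60 min at room temperature, then compound added for 30 min; fluorescence read at 590 nm.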
PK Bst – alters activity of Bacillus stearothermophilus pyruvate kinase. purified pyruvate kinase, luminescence ATP production; ribose 5-phosphate activator present at AC10. Potency, µM. 51,000 tested, 1.2% active. AID 361; in the data active means potency below about 11 µM; inconclusive means mostly about 12 µM to 25 µM;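 the screen sought inhibitors and activators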;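 further: scaled between full activation by ribose 5 phosphate and full inhibition by luteolin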
TSHR ag – activates the human thyroid stimulating hormone receptor | P16473 | HEK293-CNG-TSHR cells (CNG channel as cAMP sensor), membrane potential dye, cAMP | Potency, µM (doses to about 57.1 µM), for inactives: at the highest dose activation, hits mostly activators | 73,000 tested, 0.48% active; active means well fitted activation curve with a large enough effect in the main read-out, with a control signal flat, not every such curve was filed as active; inconclusive means small, poorly fitted or top-dose-only effect, or a change in a side signal; inactive means no such curve, though single readings can be large or run the other way; % of control where 0% means no effect;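 further: the control signal comes from parental cells without the receptor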
Target sequence (P16473 whole entry, looked up): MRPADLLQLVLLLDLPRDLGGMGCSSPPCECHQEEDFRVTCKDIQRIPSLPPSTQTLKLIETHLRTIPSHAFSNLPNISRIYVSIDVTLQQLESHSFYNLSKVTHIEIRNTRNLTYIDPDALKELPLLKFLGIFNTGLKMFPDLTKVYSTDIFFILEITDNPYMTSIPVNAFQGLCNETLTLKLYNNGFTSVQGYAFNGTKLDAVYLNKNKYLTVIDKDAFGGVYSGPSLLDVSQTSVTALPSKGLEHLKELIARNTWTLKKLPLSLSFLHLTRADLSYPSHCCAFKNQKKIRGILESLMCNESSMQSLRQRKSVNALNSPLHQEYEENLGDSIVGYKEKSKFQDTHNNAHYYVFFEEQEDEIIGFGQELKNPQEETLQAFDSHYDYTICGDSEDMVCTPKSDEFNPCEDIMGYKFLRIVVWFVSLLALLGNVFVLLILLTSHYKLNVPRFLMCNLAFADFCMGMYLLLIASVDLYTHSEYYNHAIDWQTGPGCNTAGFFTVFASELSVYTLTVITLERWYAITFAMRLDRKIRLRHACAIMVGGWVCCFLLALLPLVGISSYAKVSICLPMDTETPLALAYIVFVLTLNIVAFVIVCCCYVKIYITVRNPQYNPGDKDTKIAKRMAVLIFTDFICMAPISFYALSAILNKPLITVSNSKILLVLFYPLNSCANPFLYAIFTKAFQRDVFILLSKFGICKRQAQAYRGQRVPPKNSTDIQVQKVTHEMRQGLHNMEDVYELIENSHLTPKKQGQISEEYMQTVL
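cAMP rise detected as CNG-channel membrane depolarization by fluorescent dye (emission 590 nm), 30 min after compound, following 60 min dye loading containing 100 uM RO 20-1724 at room temperature. Cells: TSHR/CNG HEK 293, with parental CNG HEK 293 as control.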
GBA mod – modulators of human glucocerebrosidase; purified enzyme, resorufin glucoside fluorescence (screen aimed at inhibitors), 20 min; P04062; 48,000 tested, 1.1% active; Potency, µM; in the data active means potency below about 15 µM; inconclusive means mostly about 16 µM to 33 µM;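 further: the screen sought inhibitors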
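Compounds titrated against 0.2 nM normal enzyme, 30 uM resorufin beta-D-glucopyranoside substrate, citrate/phosphate buffer with taurocholate and tween-20, pH 5.9. Reaction ran 20 min at room temperature; fluorescence (Ex 548/Em 600) gave AC50.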
An asterisk follows results filed as active; [ ] = dose if it differs, or a comment. Potency means the concentration at half of the fitted maximal effect.

Results for COc1ccc(-c2ccc(-c3noc(-c4ccco4)n3)c(OC)n2)cc1 ?
HEK293 cAMP ctrl: 8.7%; PK Bst: >57; TSHR ag: 10.0%; GBA mod: 7.68*

Results for O=C(NCCN1CCOCC1)c1ccc(Cc2nc3ccccc3[nH]2)cc1 ?
HEK293 cAMP ctrl: -8.0%; TSHR ag: 0.3%

How did O=C1CCC(c2ccccc2)=NN1c1nc2ccccc2s1 do in these assays?
HEK293 cAMP ctrl: 3.3%[11.4 µM]; TSHR ag: 3.1%[11.4 µM]

What do the screens show for `O=C(O)CCC(=O)Nc1ccc(-c2nnc(-c3ccco3)o2)cc1`?
HEK293 cAMP ctrl: 5.5%; TSHR ag: -6.6%

How did COc1ccccc1-c1cc(C(F)(F)F)nc(N2CCOCC2)n1 do in these assays?
HEK293 cAMP ctrl: 20µM*; PK Bst: >57; TSHR ag: inconclusive; GBA mod: >76.9

How did CCOc1ncccc1C(=O)Nc1ccc(Cl)cc1 do in these assays?
HEK293 cAMP ctrl: inconclusive; PK Bst: 3.77*; TSHR ag: inconclusive; GBA mod: >76.9

What do the screens show for `COc1ccc(N2CC(O)=C(c3nc4ccccc4s3)C2=N)c(OC)c1`?
HEK293 cAMP ctrl: 8.1%; PK Bst: >11.4; TSHR ag: 1.8%; GBA mod: >76.9

What do the screens show for `COc1ccc(C(=O)N2CCC3(CCCN(C(=O)Nc4cccc(C#N)c4)C3)CC2)cc1`?
HEK293 cAMP ctrl: 11.1%; TSHR ag: 25.1µM*

Results for COC(=O)[C@@]1(Cc2ccc(F)cc2)[C@H]2c3cc(C(=O)N(C)C)n(Cc4ccc(C)o4)c3C[C@H]2CN1C(=O)c1ccccc1 ?
HEK293 cAMP ctrl: 3.16µM*; TSHR ag: inconclusive

How did Cc1ccc(-c2nnn(CC(=O)N3CCN(c4nc5ccccc5s4)CC3)n2)cc1 do in these assays?
HEK293 cAMP ctrl: 15.2%; PK Bst: >57; TSHR ag: -0.3%; GBA mod: >76.9

Results for CCCOc1c(OC)cccc1C1CC(=O)Nc2cc3c(cc21)OCCO3 (stereo unspecified) ?
HEK293 cAMP ctrl: 15.8µM*; PK Bst: >11.4; TSHR ag: inconclusive; GBA mod: >76.9

Results for COCCN(C(=O)Cn1nnc2ccccc21)C(C(=O)NC1CCCC1)c1cc(OC)ccc1OC (stereo unspecified) ?
HEK293 cAMP ctrl: 25.1µM*; PK Bst: >57; TSHR ag: inconclusive; GBA mod: >76.9

How did O=C(O)c1ccc(COc2ccc(CO)cc2Cl)cc1 do in these assays?
HEK293 cAMP ctrl: 5.4%; PK Bst: >57; TSHR ag: 4.5%; GBA mod: >76.9

What do the screens show for `O=C(c1cccc(F)c1)N1CCC2(CC1)CCN(c1ccc(-c3ccccc3)cc1)CC2`?
HEK293 cAMP ctrl: 15.8µM*; TSHR ag: inconclusive

What do the screens show for `CC(=O)OC[C@@H]1O[C@@H](O/N=C2/C[C@@H](O)[C@@H](O)[C@@H]3[C@@H]4C(=O)N([C@@H](C)c5ccccc5)C(=O)[C@H]4CC[C@H]23)[C@H](OC(C)=O)[C@H](OC(C)=O)[C@@H]1OC(C)=O`?
HEK293 cAMP ctrl: 2.8%[11.4 µM]; TSHR ag: -6.6%[11.4 µM]

What do the screens show for `Cc1ccc(C)c(/C(=N\N=C(N)N)C2CC2)c1`?
HEK293 cAMP ctrl: 13.5%[11.4 µM]; TSHR ag: 2.5%[11.4 µM]

How did CCC(=O)Nc1nonc1-c1nc2ccccc2n1CC(C)C do in these assays?
HEK293 cAMP ctrl: 25.1µM*; PK Bst: >57; TSHR ag: inconclusive; GBA mod: >76.9

Results for Cc1nn(-c2ccccc2)c(C)c1C(=O)OCC(=O)c1c(N)n(CC(C)C)c(=O)n(C)c1=O ?
HEK293 cAMP ctrl: 15.8µM*; PK Bst: >57; TSHR ag: inconclusive; GBA mod: >76.9

Results for O=S(=O)(Nc1ccc2c(c1)OCO2)c1cccs1 ?
HEK293 cAMP ctrl: 7.5%; PK Bst: >57; TSHR ag: -7.4%

How did O=C(O)C[n+]1ccccc1 do in these assays?
HEK293 cAMP ctrl: 3.7%[11.4 µM]; TSHR ag: -6.9%[11.4 µM]

How did CCN(CC)CCn1c(-c2ccccc2)nc2c(NCCOC)nc(C)nc21 do in these assays?
HEK293 cAMP ctrl: 18.4%; TSHR ag: 3.8%

How did CCCn1c(=N)n(CC(O)COc2cccc(C)c2)c2ccccc21 (stereo unspecified) do in these assays?
HEK293 cAMP ctrl: 15.8µM*; PK Bst: >57; TSHR ag: inconclusive; GBA mod: 12.1*

How did N/C(CC/C(N)=N/O)=N\O do in these assays?
HEK293 cAMP ctrl: 0.4%[11.4 µM]; TSHR ag: 7.5%[11.4 µM]

What do the screens show for `COc1ccc(-c2ccc(-c3noc(-c4ccccc4)n3)c(OC)n2)cc1`?
HEK293 cAMP ctrl: 17.6%; PK Bst: >11.4; TSHR ag: 27.9%; GBA mod: 4.95*

Results for O=C(O)CCCNc1cc(N2CCC3(CC2)OCCO3)c2noc3c2c1C(=O)c1ccccc1-3 ?
HEK293 cAMP ctrl: -23.6%; PK Bst: inactive; TSHR ag: -19.5%; GBA mod: 11.8*

How did Cc1cc(=O)oc2cc(OC(C)C(=O)N3CCCc4ccccc43)ccc12 (stereo unspecified) do in these assays?
HEK293 cAMP ctrl: 25.1µM*; PK Bst: >57; TSHR ag: inconclusive; GBA mod: >76.9

How did CCOC(=O)C1=C(N)OC2=C(C(=O)CC(C)(C)C2)C1c1ccoc1 (stereo unspecified) do in these assays?
HEK293 cAMP ctrl: 12.6µM*; PK Bst: >57; TSHR ag: inconclusive; GBA mod: >76.9

How did N#CC(CC(=O)O)=C(c1ccccc1)c1ccccc1 do in these assays?
HEK293 cAMP ctrl: 17.6%[11.4 µM]; TSHR ag: 6.0%[11.4 µM]

What do the screens show for `Cc1cc(NCCCN2CCOCC2)n2ncc(-c3ccccc3)c2n1`?
HEK293 cAMP ctrl: -7.7%; TSHR ag: -2.8%[11.4 µM]; GBA mod: inactive

Results for Cc1cc(C)n(-c2nc3ccccc3c(=O)n2OCC(=O)Nc2c(C)cccc2C)n1 ?
HEK293 cAMP ctrl: 26.6%; PK Bst: >57; TSHR ag: 12.6µM*; GBA mod: >76.9

How did CN(C)CCSCCO do in these assays?
HEK293 cAMP ctrl: -0.2%[11.4 µM]; TSHR ag: 3.6%[11.4 µM]

Results for CC(C)c1cc(C(F)(F)F)nc(NNc2nc(C(C)C)cc(C(F)(F)F)n2)n1 ?
HEK293 cAMP ctrl: 5.01µM*; TSHR ag: inconclusive

How did Clc1ccc(OCCn2ccnc2)c2ccccc12 do in these assays?
HEK293 cAMP ctrl: 9.1%; TSHR ag: -5.5%; GBA mod: >76.9

What do the screens show for `COc1ccc(C(c2nnnn2Cc2ccccc2)N2CCN(c3nc4ccccc4s3)CC2)cc1` (stereo unspecified)?
HEK293 cAMP ctrl: 13.9%; PK Bst: >57; TSHR ag: -0.9%; GBA mod: >15.4

Results for CCOC(=O)C1CCN(c2nc3ccccc3nc2C(C#N)C(=O)OC(C)C)CC1 (stereo unspecified) ?
PK Bst: >25.6

Results for C=CCn1c(SCc2ccc(C#N)cc2)nnc1-c1cccc(OC)c1 ?
HEK293 cAMP ctrl: 3.16µM*; PK Bst: >57; TSHR ag: inconclusive; GBA mod: >76.9

Results for CC(CO)(CO)N=Cc1cc(I)cc(I)c1O ?
HEK293 cAMP ctrl: -7.1%[11.4 µM]; TSHR ag: 3.3%[11.4 µM]

How did O=C(Nc1ccccn1)c1cccnc1 do in these assays?
HEK293 cAMP ctrl: 4.5%; PK Bst: >57; TSHR ag: -0.3%; GBA mod: >76.9

What do the screens show for `O=C(CSc1nnc(-c2ccc(Br)cc2)o1)Nc1cccc2ccccc12`?
HEK293 cAMP ctrl: 11.7%; PK Bst: >57; TSHR ag: 0.0398µM*; GBA mod: >76.9

Results for O=C(Nc1cccc(C(F)(F)F)c1)C1CCCN1S(=O)(=O)c1cccc2cccnc12 (stereo unspecified) ?
HEK293 cAMP ctrl: inconclusive; PK Bst: 8.29*; TSHR ag: inconclusive; GBA mod: >76.9

Screens from PubChem.
